This is a sample that favours compounds with a hit; in the whole collection about 2.4% have one here.
D2 antag: antagonists of human D2 dopamine receptor; actives 2% (n = 340,000); inhibition, % at 10 µM; HEK293 TREx D2 cells, calcium flux, dopamine EC80; in the data active means inhibition above about 30%; inactive means below that, where a call was filed; further: 0% is about no effect
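Inhibition of EC80 dopamine-driven calcium flux, recorded kinetically, defines activity here; cells are a tetracycline-induced HEK293 T-REx line expressing force-coupled D2.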
D2 PAM-1: positive allosteric modulators of human D2 dopamine receptor | HEK293 T-REx D2, calcium flux, EC20 dopamine potentiation | potentiation, % at 10 µM | actives 0.34% (n = 340,000) | AID 485347;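 active means potentiation over 3 SD above the plate norm, cut at about 30% in these data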; further: 0% is about no effect
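Potentiation of an EC20 dopamine calcium response is measured in a force-coupled, tetracycline-inducible Hek293 Trex D2 line. Compound-only kinetic reads over 180 s flag agonists before dopamine addition.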
D2 ag-1: human D2 receptor agonism in beta-arrestin assay; DiscoveRx PathHunter D2 beta-arrestin, luminescence, 90 min; 100% = 57 uM dopamine signal; P14416; activation, % (no concentration beside the values); actives 0.084% (n = 360,000); in the data active means activation above about 40%; inconclusive means between about 15% and that limit
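Agonist mode: compounds alone added to overnight-plated D2 PathHunter cells for 90 min at 37 C, with 57 uM final dopamine (EC100) defining full response. Beta-arrestin recruitment detected by chemiluminescent reagent, read after 1 h at ambient temperature.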
D2 PAM-2: human D2 receptor positive allosteric modulation; DiscoveRx D2 beta-arrestin cells, luminescence, 90 min; 100% = 57 uM dopamine signal; potentiation, % (test concentration not listed); actives 0.23% (n = 360,000); AID 624464; in the data active means potentiation above about 50%; inconclusive means mostly about 30% to 49%
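PathHunter beta-arrestin assay in DiscoveRx D2 cells. Compounds were added with an EC20 of dopamine (50 nM final) for 90 min at 37 deg C. Luminescence was read 1 h after detection reagent, with 57 uM dopamine as the EC100 control.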
D2 ag-2: D2 dopamine receptor (human) agonism | HEK293 T-REx D2 cells, calcium flux agonist mode | P14416 | actives 0.53% (n = 340,000) | activation, % at 2 µM;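 active means activation over 3 SD above normal in the single-dose calcium agonist read, cut at about 30% in these data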; further: 0% is about no effect
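Agonism is scored from calcium flux in a force-coupled, inducible HEK293 cell line expressing D2, read kinetically for 180 s after compound addition against dopamine controls.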
D3 ag: D3 receptor agonism confirmed, beta-arrestin readout; shares compounds with D2 ag-2; DiscoveRx D3 beta-arrestin cells, luminescence, 90 min; Potency, µM (doses to about 76.9 µM), inactives show top-dose activation, most hits filed as activators; actives 4% (n = 2,300); AID 720506;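 further: potency means the concentration at half of the fitted maximal effect; 100% = dopamine control response; nearly all actives have a fitted effect of over 70% in size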
Target sequence (P35462 whole entry, looked up): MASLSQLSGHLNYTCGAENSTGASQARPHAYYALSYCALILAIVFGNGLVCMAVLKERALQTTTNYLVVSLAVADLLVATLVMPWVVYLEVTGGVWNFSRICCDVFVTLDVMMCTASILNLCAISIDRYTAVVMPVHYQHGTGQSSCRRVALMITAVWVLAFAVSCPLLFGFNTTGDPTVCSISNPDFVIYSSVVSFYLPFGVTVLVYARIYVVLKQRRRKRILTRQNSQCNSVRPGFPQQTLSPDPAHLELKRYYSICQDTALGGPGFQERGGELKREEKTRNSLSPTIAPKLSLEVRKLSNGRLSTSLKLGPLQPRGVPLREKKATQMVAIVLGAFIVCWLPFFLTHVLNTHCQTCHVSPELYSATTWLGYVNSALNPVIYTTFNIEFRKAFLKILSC
D2 ag-3: D2 receptor agonism, beta-arrestin counterscreen; shares compounds with D2 ag-2; DiscoveRx PathHunter D2 beta-arrestin, luminescence, 90 min; response scale: percent relative to full dopamine signal; Potency, µM (highest dose often 76.9 µM), for the others: at the top dose activation, most hits filed as activators; actives 5.9% (n = 2,300); AID 720507; further: potency means the concentration at half of the fitted maximal effect; % of control where 0% means no effect; nearly all actives have a fitted effect of over 70% in size
* hit, by the source's call; ? = inconclusive; . = not tested or not shown; ! = not confirmed by another sample. Unless noted, the call rests on the fitted dose curve; in most records, active means well fitted activation curve with a large enough effect; inconclusive means small, poorly fitted or top-dose-only effect; inactive means flat fitted curve, though single readings scatter.

SMILES	D2 antag	D2 PAM-1	D2 ag-1	D2 PAM-2	D2 ag-2	D3 ag	D2 ag-3
CN1CCN(C(=O)C2CCN(c3ncnc4c3nc3n4CCCCC3)CC2)CC1	-2	7	-1	-8	0	.	.
CCN(Cc1ccccc1)C(=O)Nc1ccc2c(c1)N(C)C(=O)c1ccccc1S2	.	-2	.	.	0	.	.
CCCCCNCc1cccn1C	10	-14	-2	-10	0	.	.
Cc1cc(NC(=O)CSc2nc(C3CCCCC3)nc3ccccc23)no1	-24	-1	-1	-8	0	.	.
Cc1c(Cc2ccccc2)c(=O)oc2c(O)c(O)ccc12	34*	-13	10	18	54*	?	23%
COc1ccc(Cl)cc1NC(=O)Cn1cnc2sc(C)c(S(=O)(=O)N3CCN(c4ccccc4OC)CC3)c2c1=O	.	4	.	.	2	.	.
Cc1cccn2c(=O)c3cc(C(=O)NCc4ccccc4)c(=N)n(CCOCCO)c3nc12	.	9	.	.	0	.	.
O=S(=O)(c1ccccc1F)N1CCN(CCOc2ccccc2)CC1	39*	-21	-1	-28	31*	21%	16%
COc1cccc(CSc2nc3n(n2)C(CC(C)C)C(C(=O)Nc2ccccc2OC)=C(C)N3)c1 (stereo not given)	.	.	.	.	0	.	.
O=C(Oc1ccc2ccccc2c1)c1ccco1	-7	-6	-3	2	0	.	.
CCC(=O)N1CCc2cc(S(=O)(=O)CCC(=O)N3CCN(c4cccc(C)c4)C(C)C3)ccc21 (stereo not given)	.	-3	.	.	1	.	.
COc1ccc(C(CCN2CCN(c3ccccc3)CC2)c2c(OC)cc(OC)c3c(-c4ccccc4)cc(=O)oc23)cc1 (stereo not given)	79*	-9	9	-11	69*	?	?
CCc1ccccc1NC(=O)c1cc(-c2cccc(O)c2)on1	.	.	-2	3	.	-8%	-1%
Cc1cccc(/C=N/NC(=O)NC2CCCCC2)c1	26	-10	-6	-7	3	-3%	-3%
Cc1ccc(-n2cnnn2)c2cccnc12	13	4	0	-8	0	.	.
Cc1ccccc1NC(=O)COc1coc(CN2CCN(c3ccccc3)CC2)cc1=O	9	-15	?	6	55*	14%	29%
COc1ccc(-c2noc(CSc3nnc(C)n3-c3ccc(F)cc3)n2)cc1	.	1	.	.	-1	.	.
Cn1c(CNC(=O)CSc2n[nH]c(-c3ccccc3)n2)nc2ccccc21	.	3	.	.	0	.	.
Cc1cc(C)nc(/N=C(\N)Nc2ccc(SC(F)F)cc2)n1	6	-12	1	-17	49*	-12%	9%
O=C(OCCc1cc2ccccc2c(=O)o1)c1ccc(C(F)(F)F)cc1	2	23	-2	-7	0	-5%	0%
COc1cccc(C(=O)N2CCN(c3ccccn3)CC2)c1	.	-18	?	-4	.	?	26%
CCSC1=N/C(=C\c2ccc3c(c2)OCO3)C(=O)S1	30*	-5	1	6	1	7%	-1%
O=C(CN1CCN(c2ccccn2)CC1)Nc1ccc(OCc2ccccc2)cc1	57*	9	41*	?	13	-5%	?
O=C(NCc1ccccc1)c1nncc(-c2ccccc2)n1	9	-2	-5	-15	0	2%	-4%
CN1CCC2(CC1)C1CN(C)CC=C1C(C#N)=C(N)C2(C#N)C#N (stereo not given)	30	-17	14	3	46*!	29%	?
SMILES	D2 antag	D2 PAM-1	D2 ag-1	D2 PAM-2	D2 ag-2	D3 ag	D2 ag-3
O=C(O)/C(=C\c1cccc(O)c1)c1ccc(S(=O)(=O)N2CCCC2)s1	42*	-5	0	6	25	-5%	8%
CCn1c(COc2ccccc2C)nnc1SCC(=O)NCc1ccccc1	-5	1	-3	-22	0	.	.
CCC(=O)N1CCc2cc(Br)cc(S(=O)(=O)CCC(=O)NCCc3cccc(C)c3)c21	.	-11	.	.	1	.	.
O=C(COc1ccc(Cl)cc1)NNC(=O)c1cccnc1	8	1	-4	-2	0	-12%	-3%
O=C1C=C(/C=C/c2ccccc2)C[C@@H](c2ccc(F)cc2)C1	-24	-7	-5	-4	1	-9%	7%
COc1ccccc1NS(=O)(=O)c1ccc(N/N=C/C=C/c2ccccc2[N+](=O)[O-])c([N+](=O)[O-])c1	-1	-2	2	-11	0	.	.
Cc1ccn2c(Nc3ccc(C(C)C)cc3)c(-c3cccs3)nc2c1	.	0	.	.	-1	.	.
CCc1ccc(/C=N/NC(=O)c2nnn(-c3nonc3N)c2C(C)C)cc1	18	10	1	-5	26	1%	1%
N=C(N)N1CCN(Cc2ccccc2)CC1	20	-18	.	.	42*	-5%	-3%
Cc1cc(NC(=O)C(=O)NCCN2CCN(C(=O)c3cccs3)CC2)ccc1Br	27	-10	0	-21	22	28%	6%
Cc1cccc(C(=O)NCCN2CCN(c3ccccc3)CC2)c1	91*	-22	2	-21	49*	?	6%
O=C(NCc1cccnc1)C(=O)NCC(c1ccco1)N1CCN(c2ccccc2)CC1 (stereo not given)	19	-8	?	8	32*	?	?
CC1(C)CC(=O)C(C=NCCc2ccc(S(N)(=O)=O)cc2)=C(O)C1	.	.	-2	-4	.	.	.
O=C(NC1(Cc2ccccc2)CCN(CCc2cccs2)C1=O)c1ccccc1 (stereo not given)	0	10	4	-4	0	-11%	-4%
COc1cccc(OCC(O)CN2CCN(c3ccc(F)cc3)CC2)c1 (stereo not given)	80*	-20	1	-13	34*	10%	3%
COc1ccccc1CN1CCN(Cc2nc(-c3ccc(C)cc3)oc2C)CC1	-1	-6	-4	-5	0	.	.
Cc1ccc(S(=O)(=O)N2CCN(C(=O)COC(=O)CSc3cc(C)ccc3C)CC2)c(C)c1	-7	7	2	-17	0	-1%	-4%
CCc1nc(C)cn1S(=O)(=O)c1ccc(Cl)c(Cl)c1OC	.	11	.	.	-1	.	.
Cc1cc2n(n1)CCC(=O)N2Cc1ccc(C(=O)Nc2ccc(Br)c(C)c2)cc1	.	-11	.	.	1	.	.
